Screening results: PubChem, National Center for Advancing Translational Sciences (NCATS)
RORg inh = blocks mouse ROR gamma transcriptional activity | P51450 | Drosophila S2 Gal4-RORgamma UAS-luciferase reporter, 20 h | Potency, µM (doses to about 53.6 µM), most hits filed as inhibitors | 310,000 tested, 5.4% active | AID 2551; further: nearly all actives have a fitted effect of over 60% in size
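Read-out: Photinus luciferase luminescence; inhibitors lower reporter signal. Insect Schneider cells with Gal4-ROR gamma fusion under metallothionein promoter, UAS reporter; 700 uM final copper sulfate induction, 20 hr, ambient temperature.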
ERG Ets-DNA blk = inhibitors of human ERG Ets domain-DNA interaction; Potency, µM (highest dose often 76.9 µM), usual class: inhibitors; 370,000 tested, 0.028% active; P11308; fluorescence polarization, His-ERG Ets domain / labelled DNA; active means well fitted inhibition curve with a large enough effect in the polarisation, with a control signal flat; inconclusive means small, poorly fitted or top-dose-only effect, or effect the other way, or a change in a side signal; inactive means no such curve, though single readings can be large or run the other way; the % refers to the polarisation;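 further: polarization taken with two DNA probes labelled with fluorescein and Texas red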
Target sequence (P11308 whole entry, looked up, the tested form may be a part): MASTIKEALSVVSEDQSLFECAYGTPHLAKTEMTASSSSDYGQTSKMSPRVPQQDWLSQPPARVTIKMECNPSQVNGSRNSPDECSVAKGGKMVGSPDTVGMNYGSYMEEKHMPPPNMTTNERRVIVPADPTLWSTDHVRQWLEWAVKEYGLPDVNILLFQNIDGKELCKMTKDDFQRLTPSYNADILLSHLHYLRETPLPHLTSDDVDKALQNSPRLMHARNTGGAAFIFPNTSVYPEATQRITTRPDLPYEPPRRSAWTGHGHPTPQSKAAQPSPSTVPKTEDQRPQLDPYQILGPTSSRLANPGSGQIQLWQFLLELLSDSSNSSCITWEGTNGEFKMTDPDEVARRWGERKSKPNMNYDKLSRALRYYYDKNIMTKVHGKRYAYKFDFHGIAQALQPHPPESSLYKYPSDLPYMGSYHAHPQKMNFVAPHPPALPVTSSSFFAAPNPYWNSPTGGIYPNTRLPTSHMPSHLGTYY
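His-tagged ERG Ets domain (1 uM in the protein solution; 300mM KCl, 50mM Tris-HCl, 1mM EDTA, 1mM DTT, pH 7.5) received compound, then a probe mix of 5 nM fluorescein-DNA and 100nM Texas-615-DNA. Fluorescence polarization was read for both dyes.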
Integrin act MD = activators of alpha7 integrin expression for muscular dystrophy; Potency, µM (doses to about 38.3 µM), hits mostly activators; alpha7betagal myoblasts, beta-gal FDG fluorescence, 48 h; AID 624291; 350,000 tested, 0.064% active; further: nearly all actives have a fitted effect of over 60% in size
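Alpha7betagal+/- myoblasts (passage 13) were plated 16-24 hr, then exposed to compounds (1:260 dilution of DMSO stock) for 48 hours at 37C. After MPER lysis, β-galactosidase reporter activity was read as FDG fluorescence (ex 480/em 540) after 30 minutes.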
VP16 counter = counter-screen for ROR gamma inhibitors: Gal4-VP16 reporter; Drosophila S2 Gal4-VP16 UAS-luciferase, luminescence, 20 h; Potency, µM (titrated, usually from 53.6 µM), actives largely listed as inhibitors; 310,000 tested, 3.5% active;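 further: Gal4-VP16 expression switched on by copper sulfate through the metallothionein promoter; nearly all actives have a fitted effect of over 50% in size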
Giardia killer = Giardia lamblia killing. Giardia lamblia trophozoite viability. activity change, % at 7.66 µM, hits read low. 340,000 tested, 0.15% active. AID 540267; in the data active means activity change below about -80%; inconclusive means between about -30% and that limit;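 further: parasites exposed to compound for two days anaerobically before the ATP read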
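ATP-content bioluminescence gauges trophozoite survival. Cells (100/well) receive compound and incubate anaerobically for 48 hrs at 37 deg C; detection reagent follows for 15-30 min at room temperature.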
Large screens that a line does not name were inactive. This excerpt belongs to a sample that is enriched for hits. Unless noted, the call rests on the fitted dose curve; in most records, active means well fitted curve in the direction sought with a large enough effect; inconclusive means small, poorly fitted or top-dose-only effect, or another doubt; inactive means no such curve, though single readings can be large; an effect the other way counts as inactive or inconclusive.

CCOc1cc(/C=N/NC(=O)c2cccc([N+](=O)[O-])c2)ccc1OS(=O)(=O)c1ccccc1	RORg inh 7.94µM, VP16 counter 14.1µM
COc1ccc(Cl)cc1NC(=O)CSc1ccc(-c2sc(C)nc2C)nn1	none (no result: RORg inh, Integrin act MD, VP16 counter, Giardia killer)
CN(C)S(=O)(=O)c1ccc(C(=O)Nc2nnc(SCC(=O)N3CCOCC3)s2)cc1	none (no result: RORg inh, ERG Ets-DNA blk, VP16 counter, Giardia killer)
CCCC(=O)NC(c1ccc(OC)cc1)c1ccc2cccnc2c1O (centres undefined)	RORg inh 1.8µM, VP16 counter 4.5µM
CNC[C@@H](CC1CCCCC1)NC[C@H](CC(C)C)NCCc1cccc(C(F)(F)F)c1	RORg inh 11.2µM, VP16 counter inconclusive, Giardia killer inconclusive
Cc1ccc(N2C(=O)[C@@H]3[C@H](C2=O)[C@H]2C=CC=NN2[C@@H]3C(=O)Nc2ccc(Cl)cc2)cc1	RORg inh 10µM, VP16 counter inconclusive
Cc1ccc(CNC(=O)c2ccc(N3CCCC3=O)cc2)cc1	none
Cc1[nH]c2ccccc2c1-c1csc(NC(=O)CSCCO)n1	none
CCOC(=O)c1csc(NC(=O)CC2CCCC2)n1	RORg inh 11µM
COc1cc(C(=O)NCCC(=O)NC(C)C)cc(OC)c1OC	none
Cc1[nH]c2ccccc2c1-c1nc(-c2ccc(Cl)cc2)nnc1-c1ccccc1	none (no result: ERG Ets-DNA blk, Integrin act MD, Giardia killer)
O=C(O)CN1C(=O)C(=O)N(Cc2ccc(Cl)cc2Cl)C1=O	none
COC(=O)c1c(N)sc(C(=O)NCCc2ccccc2)c1C	RORg inh 2.5µM, VP16 counter 4.5µM, Giardia killer inconclusive
COc1ccc(Cl)cc1NC(=O)C1CCN(S(=O)(=O)c2ccc(F)cc2)CC1	none (no result: RORg inh, Integrin act MD, VP16 counter, Giardia killer)
COc1cc(/C=C/C(=O)N2CCN(C(=O)/C=C/c3cc(OC)c(OC)c(OC)c3)CC2)cc(OC)c1OC	none
Cc1cccc(NC(=O)c2ccccc2O)c1C	RORg inh inconclusive, VP16 counter 1.1µM (no result: ERG Ets-DNA blk)
CC1Cc2cc(S(=O)(=O)CCC(=O)Nc3ccc(Cl)cc3F)ccc2N1C(=O)C1CC1 (centres undefined)	none (no result: RORg inh, Integrin act MD, VP16 counter, Giardia killer)
COc1cccc(-c2nc(-c3cccs3)no2)c1	RORg inh 12.6µM, VP16 counter inconclusive
COc1cc(C(=O)Oc2ccccc2/C=N/NC(=O)c2ccc(C)c(Cl)c2)cc(OC)c1OC	RORg inh 5µM, VP16 counter inconclusive
COc1cccc(NS(=O)(=O)c2ccc(Br)s2)c1	RORg inh 3.55µM, VP16 counter 4.47µM
Cc1ccc(C(=O)Nc2nc(COc3ccccc3)cs2)s1	RORg inh 10µM (no result: ERG Ets-DNA blk)
CSCC[C@H](NC(=O)OC(C)(C)C)c1nnc(SCC=C(C)C)o1	RORg inh 11µM
COc1cc(C(=O)NC(=S)N(C)Cc2ccccc2)cc(OC)c1OC	RORg inh 0.562µM, VP16 counter 3.55µM
Cc1ccc(-c2ccc(/C=N/NC(=S)Nc3ccccc3)o2)cc1[N+](=O)[O-]	RORg inh 0.89µM, VP16 counter 13µM
O=C(Nc1ccccc1)N1CC2(CCN(S(=O)(=O)c3ccccc3)CC2)C1	VP16 counter inconclusive (no result: ERG Ets-DNA blk, Integrin act MD, Giardia killer)
COCC(=O)Nc1nc(-c2ccc(-c3ccccc3)cc2)cs1	none
COC(=O)/C=C1\S/C(=N/NC(=O)c2ccccc2)NC1=O	RORg inh 11µM, VP16 counter 11µM
O=C(Nc1nc(-c2ccccn2)cs1)c1ccc(Br)s1	RORg inh 1.26µM, VP16 counter 1.26µM
COc1cc2[nH]c(=S)n(Cc3cccs3)c(=O)c2cc1OC	RORg inh inconclusive
CCOc1ccc(NC(=S)N2CCC(C(O)(c3ccccc3)c3ccccc3)CC2)cc1	RORg inh 12.6µM, VP16 counter inconclusive
CCN(CC)S(=O)(=O)c1cccc(-c2n[nH]c(=S)n2CC(C)C)c1	RORg inh 8.9µM
CCCCOC(=O)C(C)Sc1n[nH]c(=O)[nH]c1=O (centres undefined)	none
CC(/C=C/c1ccccc1)=N/NC(=O)c1cccc(Br)c1	RORg inh 2.24µM, VP16 counter 3.55µM
Cc1cc(C)cc(OCc2nnc(SCC(=O)N3CCN(c4ccccc4)CC3)o2)c1	none
Cc1cc(C)cc(N=Cc2ccc([N+](=O)[O-])s2)c1	RORg inh inconclusive, VP16 counter 17.8µM
O=C(CN1CCOCC1)Nc1nc2cc([N+](=O)[O-])ccc2s1	none
N=c1c(-c2nc3ccccc3[nH]2)cc(C(=O)c2cccs2)nn1-c1ccccc1	VP16 counter inconclusive
O=C(COC(=O)/C=C/c1ccc(Cl)cc1Cl)NCc1ccco1	none
O=[N+]([O-])c1ccc(Cl)c(/C=N/NC(=S)Nc2ccccc2)c1	RORg inh 0.355µM, VP16 counter 2.24µM
CN(C)c1ccc(-c2nc(-c3cccs3)c(-c3cccs3)[nH]2)cc1	none (no result: RORg inh, Integrin act MD, VP16 counter, Giardia killer)
Cc1nn(C)c(C(=O)NNC(=S)Nc2ccc(Cl)cc2)c1[N+](=O)[O-]	RORg inh 4µM, VP16 counter inconclusive
